Test [1] deals with Glutathione peroxidase 1 (Homo sapiens) (UniProt P07203). As to the kind of experiment: Primary qHTS Assay for Inhibitors of Recombinant Selenoprotein Glutathione Peroxidase 1 (GPX1) (AID 1845191). Further: nearly all actives have a fitted effect of over 65% in size. Put shortly:
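10 nM GPX1 + cpd, 30 min RT; start w/ 1 mM GSH, 0.5 mM cumene hydroperoxide, 0.5 mM NADPH, 100 nM GR, 0.01% BSA; buffer 50 mM Tris-HCl pH 7.5, 2 mM EDTA, 150 mM NaCl; Fl 340/450, 0 & 15 min.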

The nature of test [2]: qHTS drug screen for cell cycle checkpoint inhibitors in PARPi-resistant BRCA-mutant ovarian cancer cell lines. (AID 1963452; calls by dose curve). The note with it: PEO1/OlaR viability, CellTiter-Glo luminescence, 96 h; for Z-AUC: stronger effect = lower value. The method in brief:
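PEO1, PEO4 and PEO1/OlaR ovarian cancer cells, 600 per well, exposed 96 h at 37C to a dilution series. Viability read by CellTiter-Glo luminescence, normalized to DMSO and empty wells; activity summarized as Z-AUC.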
In general terms: In qHTS, concentration-response curves come from the screen itself.

Test [3] can be described thus: qHTS assay to identify inhibitors of the type 1 interferon - major histocompatibility complex class I in skeletal muscle: Counter screen cell viability and HiBit confirmation (AID 1347412). On activity change, negative = inhibition: on the % scale 0 is the no-effect control and ±100 the full control effect. On all read-outs here: nearly all actives have a fitted effect of over 60% in size. As to conditions: iHSKM muscle cells + IFN-b, HiBiT or CellTiter-Glo, 24 h; for activity change, negative = inhibition: at 45.9 µM (top of the series). Put shortly:
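HLA-B*08:01–HiBiT knock-in immortalized human myoblasts (C25cl48) stimulated with 4.0 ng/ml human IFN-beta and dosed with compound in a 12-point 1:3 titration (top final 46 uM). After 24 hrs at 37 C, HiBiT lytic luminescence or CellTiter Glo ATP read out.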

Where [4] appears, read: measured here: PEO1 parental Z-AUC.

Structures are written as SMILES. Inconclusive results are not listed. Calls of active or inactive are those of the source. Unless noted, the call rests on the fitted dose curve; in most records, active means well fitted curve in the direction sought with a large enough effect; inconclusive means small, poorly fitted or top-dose-only effect, or another doubt; inactive means no such curve, though single readings can be large; an effect the other way counts as inactive or inconclusive.
Potency means the concentration at half of the fitted maximal effect.

Sequence of Glutathione peroxidase 1 (Homo sapiens) (P07203 whole entry, looked up): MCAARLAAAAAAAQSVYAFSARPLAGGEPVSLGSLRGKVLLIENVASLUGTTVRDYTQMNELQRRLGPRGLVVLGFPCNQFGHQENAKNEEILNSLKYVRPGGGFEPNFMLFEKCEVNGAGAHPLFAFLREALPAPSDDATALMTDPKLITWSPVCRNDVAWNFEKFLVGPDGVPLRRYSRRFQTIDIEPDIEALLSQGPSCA

For `CC(C)(c1ccc(OCC(O)CO)cc1)c1ccc(OCC(O)CCl)cc1` (centres undefined), in test [1], the Potency result is “inactive”. Further, the Z-AUC was 1.33 (inactive) in test [2], 0.733 in test [2] (setting [4]) and 1.22 in test [2] (measured here: PEO4 Z-AUC).

In the case of `CC[C@H]1CN2CCc3cc(OC)c(OC)cc3C2C[C@@H]1CC1NCCc2cc(OC)c(OC)cc21` (some centres undefined), the Potency in test [3] (HiBiT) was 279 nM (active).

`COC(=O)N(CC(=O)O)Cc1cccc(OCc2nc(-c3ccc(Cl)cc3)oc2C)c1`: the Potency result in test [1] was “inactive”. The results for the Z-AUC in test [2], in test [2] (setting [4]) and in test [2] (measured here: PEO4 Z-AUC) were 1.24 (inactive), -0.00269 and 0.458, respectively.

For `CCN(CC)CCNC(=O)c1c(C)[nH]c(/C=C2/C(=O)Nc3ccc(-c4csc(-c5ccccc5)n4)cc32)c1C`, the Potency entry in test [1] was “inactive”. Moreover, the Z-AUC in test [2] is 0.984 (inactive); in test [2] (setting [4]), 0.413; in test [2] (measured here: PEO4 Z-AUC), -0.34. Besides, the Potency in test [3] (Viability) was 24900 nM (active).

Turning to `C/C=C1\NC(=O)[C@H]2CSSCCC=C[C@H](CC(=O)N[C@H](C(C)C)C(=O)N2)OC(=O)[C@H](C(C)C)NC1=O`, the Potency in test [3] (HiBiT) is 0.4 nM (active). For the same compound, the activity change, negative = inhibition in test [3] (Viability) was -27.6% (inactive).

Turning to `CC[C@@H](Oc1cccc(CN(CCCOc2ccc(OC)cc2)c2nc3ccccc3o2)c1)C(=O)O`, the Potency entry in test [1] is “inactive”. Also, the Z-AUC was 1.26 (inactive) in test [2], 0.312 in test [2] (setting [4]) and 0.341 in test [2] (measured here: PEO4 Z-AUC).

Turning to `C[C@H]1CN(C2COC2)CCN1c1ccc(Nc2cc(-c3ccnc(N4CCn5c(cc6c5CC(C)(C)C6)C4=O)c3CO)cn(C)c2=O)nc1`, the Potency result in test [1] was “inactive”. The Z-AUC in test [2] is -0.103 (inactive); in test [2] (setting [4]), 0.727; in test [2] (measured here: PEO4 Z-AUC), 0.518.

Take `CC(C)n1c(/C=C/[C@H](O)C[C@H](O)CC(=O)O)c(-c2ccc(F)cc2)c2ccccc21`: in test [1], the Potency entry is “inactive”. Also, the Z-AUC in test [2] was 1.2 (inactive); in test [2] (setting [4]), 1.21; in test [2] (measured here: PEO4 Z-AUC), 1.13.

For the compound `NC(=S)N/N=C/c1ncccc1N`, in test [1], the Potency entry was “inactive”. The results for the Z-AUC in test [2], in test [2] (setting [4]) and in test [2] (measured here: PEO4 Z-AUC) were 0.978 (inactive), 0.81 and 0.897, respectively.

As for `CC(=O)c1cc2c(o1)C(=O)c1ccccc1C2=O`, the Potency in test [1] is 1.29 µM (active); in test [2] it was 0.549 µM (active); in test [3] (HiBiT), 249 nM (active); in test [3] (Viability), 394 nM (active). The Z-AUC in test [2] (setting [4]) is -1.52; in test [2] (measured here: PEO4 Z-AUC) it was -1.88.

As for `C[C@@H]1Cc2c([nH]c3ccccc23)[C@@H](c2c(F)cc(/C=C/C(=O)O)cc2F)N1CC(C)(C)F`, the Potency result in test [1] is “inactive”. The Z-AUC in test [2] is -0.309 (inactive); in test [2] (setting [4]), -0.682; in test [2] (measured here: PEO4 Z-AUC), -0.807.

On to `CN(C)C[C@@H]1CCn2cc(c3ccccc32)C2=C(C(=O)NC2=O)c2cn(c3ccccc23)CCO1`, for which, in test [1], the Potency entry was “inactive”. Further, the Z-AUC in test [2] was 0.756 (inactive); in test [2] (setting [4]), 0.389; in test [2] (measured here: PEO4 Z-AUC), 0.797. Further, the Potency in test [3] (HiBiT) was 27900 nM (active).

Consider `CCC(=C/[C@H](C)C/C=C/C(C)=C/[C@@H](C)C(=O)[C@@H](C)[C@H](O)[C@@H](C)C/C(C)=C/C(=O)O)/C=C/[C@@H]1OC(=O)C=C[C@@H]1C`, for which, in test [1], the Potency result is “inactive”. Further, the Potency was 6.92 µM (active) in test [2] and 3.1 nM (active) in test [3] (HiBiT). The Z-AUC in test [2] (setting [4]) was -4.05; in test [2] (measured here: PEO4 Z-AUC), -3.51. For the same compound, the activity change, negative = inhibition in test [3] (Viability) is -3.47% (inactive).

Regarding `CC[C@@H](C)[C@H]1O[C@]2(CC[C@@H]1C)C[C@@H]1C[C@@H](C/C=C(\C)[C@@H](O[C@@H]3C[C@H](OC)[C@H](O[C@H]4C[C@H](OC)[C@@H](O)[C@H](C)O4)[C@H](C)O3)[C@@H](C)/C=C/C=C3\CO[C@@H]4[C@@H](O)C(C)=C[C@@H](C(=O)O1)[C@]34O)O2`, the Potency in test [3] (HiBiT) is 27900 nM (active); in test [3] (Viability), 31300 nM (active).

For `COc1ccc(S(=O)(=O)NCc2ccc(C(=O)NCCc3ccc(Cl)cn3)cc2)cc1`, in test [1], the Potency entry was “inactive”. The values for the Z-AUC in test [2], in test [2] (setting [4]) and in test [2] (measured here: PEO4 Z-AUC) were -2 (inactive), -0.947 and -0.745, respectively.

Regarding `CN1C(=O)N(c2cc(Cl)cc(Cl)c2)C(=O)[C@]12CN(Cc1cc(C(=O)O)cs1)C[C@H]2c1ccc(C#N)cc1`, in test [1], the Potency result was “inactive”. For the same compound, the Z-AUC in test [2] is 0.948 (inactive); in test [2] (setting [4]), 1.08; in test [2] (measured here: PEO4 Z-AUC) it was 0.897.

`NS(=O)(=O)Oc1ccc2c3c(c(=O)oc2c1)CCCCC3`: the Potency in test [1] is 4.09 µM (active). The values for the Z-AUC in test [2], in test [2] (setting [4]) and in test [2] (measured here: PEO4 Z-AUC) were 0.451 (inactive), 0.12 and -0.024, respectively.

For the compound `NS(=O)(=O)c1ccc(NC(=S)N2CCN(C/C=C/c3ccccc3)CC2)cc1`, the Z-AUC in test [2] was 0.177 (inactive); in test [2] (setting [4]), -0.364; in test [2] (measured here: PEO4 Z-AUC), -0.0827.

On to `C=CCN(/C=C1\C(=O)O[C@@H](COC)[C@]2(C)C1=C(O)C(=O)C1=C2[C@@H](OC(C)=O)C[C@]2(C)C(=O)CC[C@H]12)CC=C`, for which the Potency result in test [1] is “inactive”. The Z-AUC in test [2] was -0.265 (inactive); in test [2] (setting [4]), 0.0227; in test [2] (measured here: PEO4 Z-AUC) it was 0.306. Also, in test [3] (HiBiT), the activity change, negative = inhibition was -5.45% (inactive).

Take `Cc1nc2cccc(N)c2c(=O)n1C1CCC(=O)NC1=O` (centres undefined): the Potency result in test [1] is “inactive”. Moreover, the Z-AUC in test [2] was 1.24 (inactive); in test [2] (setting [4]), 1.14; in test [2] (measured here: PEO4 Z-AUC), 1.38.

For the origin of these results see PubChem BioAssay (NCATS).
